KB-V1 cytotox = kills drug-selected multidrug resistant KB-V1 cells. KB-V1 MDR cells viability, CellTiter-Glo, 72 h. Potency, µM (series often up to 46.1 µM), usual class: cytotoxic. 400,000 tested, 3.4% active. AID 1347076; further: nearly all actives have a fitted effect of over 60% in size
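Compound-treated KB-V1 multidrug-resistant cells, 72 h, 37 degrees C; viability by CellTiter-Glo. Fitted qHTS curves give the values.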
MCF10A rerep = DNA re-replication induction in MCF 10a cells. MCF 10A DNA re-replication, Hoechst nuclear intensity, 48 h. Potency, µM (series often up to 46.1 µM), hits mostly activators. 350,000 tested, 2.9% active; further: nearly all actives have a fitted effect of over 50% in size
SW480 rereplic = DNA re-replication induction in SW480 cells; SW480 DNA re-replication, Hoechst DNA content imaging, 48 h; Potency, µM (titrated, usually from 46.1 µM), most hits filed as activators; 340,000 tested, 1.8% active; AID 624297; further: nearly all actives have a fitted effect of over 55% in size
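Cells (250 per well) received 23 nL compound or DMSO by pin tool and were kept 48 hr at 37 C, 5% CO2. Nuclei were then stained with Hoechst for 40 min and scanned for DNA content.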
HT1080-NT tox = kills 2HG-producing HT-1080-NT fibrosarcoma cells; HT-1080-NT fibrosarcoma viability, CellTiter-Glo ATP luminescence, 48 h; Potency, µM (top dose mostly 46.1 µM), most hits filed as cytotoxic; 360,000 tested, 1.6% active;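 further: NT is the 2HG producing partner of a matched IDH1 knockdown line; nearly all actives have a fitted effect of over 55% in size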
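HT-1080-NT fibrosarcoma cells (2HG-overproducing), 750 cells/well in RPMI with 5% FBS, dosed after 2 h and incubated 48 h at 37C. CellTiter-Glo luminescence normalized to DMSO and no-cell wells; concentration-response curves fitted and classed.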
HT1080 IDH1KD tx = toxicity to HT-1080 IDH1 knockdown cells (counter line) | HT-1080 IDH1 knockdown viability, ATP luminescence, 48 h | Potency, µM (series often up to 46.1 µM), most hits filed as cytotoxic | 360,000 tested, 2% active | AID 686971
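Viability of IDH1-knockdown HT-1080 fibrosarcoma cells was assessed by CellTiter-Glo after 48 h at 37 °C with titrated compound; concentration-effect curves were classified by fit quality and response size.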
KB-3-1 cytotox = KB-3-1 parental cell cytotoxicity | KB-3-1 viability, CellTiter-Glo ATP luminescence, 72 h | Potency, µM (highest dose often 46.1 µM), hits mostly cytotoxic | 400,000 tested, 1.4% active; further: nearly all actives have a fitted effect of over 60% in size
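Parental KB-3-1 adenocarcinoma cells in phenol-red-free DMEM with 10% FBS were pin-treated with compounds at several concentrations, incubated 72 h at 37 °C, and viability read by CellTiter-Glo luminescence; concentration-effect curves were fitted after normalization.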
Hits are given with their value; . = inactive; ? = inconclusive; / = no result shown; [ ] = dose if it differs, or a comment. Only some compounds are listed: those with a hit (about 7.9% of all), similar ones and a draw of the others. The call rests on the fitted dose curve; in most records, active means well fitted curve in the direction sought with a large enough effect; inconclusive means small, poorly fitted or top-dose-only effect, or another doubt; inactive means no such curve, though single readings can be large; an effect the other way counts as inactive or inconclusive.

SMILES	KB-V1 cytotox	MCF10A rerep	SW480 rereplic	HT1080-NT tox	HT1080 IDH1KD tx	KB-3-1 cytotox
Cc1csc(NC(=O)CSc2nnc(-c3ccoc3C)n2C(C)c2ccccc2)n1 (stereo unspecified)	.	?	15µM	.	.	.
CCOC(=O)c1c(C)c(C(=O)NCc2ccc3c(c2)OCO3)c(C)n1C	18.4µM	.	.	.	.	.
CN(C)C(=O)c1cnc(Sc2ncc(C(F)(F)F)cc2Cl)n1C	.	.	.	.	.	.
O=S(=O)(c1ccccc1)N1CCN(CCO)CC1	.	.	.	.	.	.
C/C(CC(=O)NCc1ccc(Cl)cc1)=N\NC(=O)Cc1ccccc1	.	.	.	.	.	.
CCOc1ccc(NS(=O)(=O)c2ccc(OCC)c3ncccc23)cc1	13µM	?	21µM	11µM	10µM	?
O=c1c2sc3ccccc3c2n(Cc2ccc(F)cc2Cl)c(=O)n1Cc1ccccc1	.	/	/	/	/	.
COc1ccc(C(C(=O)NC2CCCCC2)N(C(=O)Cc2c[nH]c3ccccc23)c2ccccc2C)cc1OC (stereo unspecified)	?	.	.	.	.	.
COc1ccc(CCNc2nnc(Sc3nnnn3-c3ccccc3)s2)cc1OC	14.6µM	4.61µM	2.91µM	3.55µM	2µM	4.11µM
COC(=O)c1cc(NC(=O)c2cc(-c3ccc(C(F)(F)F)cc3)oc2C(F)(F)F)ccc1N1CCOCC1	?	.	5.8µM	.	.	?
COc1ccc(S(=O)(=O)N2CCN(C)CC2)cc1C(=O)N1CCCCC1	.	.	.	.	.	.
CC(=O)Nc1ccc(NC(=O)CS(=O)(=O)Cc2ccccc2)cc1	.	.	.	.	.	.
CCCOc1ccc2c(=O)c(-c3cc(C(=O)OC)oc3C)c(C)oc2c1	?	.	.	.	.	.
O=C(/C=C/[C@H]1O[C@@H](n2cnc3c(NC(=O)c4ccccc4)ncnc32)[C@H](O)[C@@H]1O)NCc1cccc2ccccc12	.	/	/	.	.	.
OC(c1ccccc1)(c1nc(-c2cc3ccccc3o2)cs1)C(F)(F)F (stereo unspecified)	?	/	/	16.4µM	?	23.1µM
Cc1cccc(-n2c(SCC(N)=O)nc3c(c2=O)C2(CCCC2)Cc2ccccc2-3)c1	3.3µM	.	.	?	?	?
CCOC(=O)c1c(NC(=S)NCCc2ccccc2)sc2c1CC(C(C)C)OC2 (stereo unspecified)	21µM	.	.	.	.	.
Cc1ccc(C(=O)N(CC(=O)NC2CCCC2)Cc2cccs2)s1	5.8µM	.	.	.	.	.
Cc1ccc(C(=O)O/N=C2/CC3CCC2(C)[C@@]3(C)CBr)cc1 (stereo partly specified)	.	.	.	?	?	.
COc1ccc(C(=O)NCCNc2nc3cc(C)cc(C)c3cc2C#N)cc1	?	/	/	?	?	.
O=C(CSc1ccc2ccccc2c1Br)Nc1cccc(S(=O)(=O)NC2=NCCCCC2)c1	.	?	.	18µM	16µM	.
CCN(CC)CCNC(=O)C(Cl)=C1C(Cl)=C(Cl)C(Cl)=C1Cl	?	10.3µM	11.6µM	.	?	?
COc1ccc(CCN2C(=O)c3ccccc3C2c2nnnn2Cc2ccccc2)cc1OC (stereo unspecified)	?	/	/	.	.	.
CN(C(=O)CSc1nnc(-c2ccc(Cl)cc2)n1C)C1CCS(=O)(=O)C1 (stereo unspecified)	?	.	.	.[9.24 µM]	.	.
Cc1nc2ccccn2c1C(=O)N/N=C/c1ccccc1	.	.	.	.	.	.
SMILES	KB-V1 cytotox	MCF10A rerep	SW480 rereplic	HT1080-NT tox	HT1080 IDH1KD tx	KB-3-1 cytotox
CS(=O)(=O)c1nc(-c2ccccc2)cc(C(F)(F)F)n1	?	2.6µM	?	21µM	12µM	?
Cc1cccc(Nc2nc(NC(C)C)nc(Oc3ccc(=O)n(C)n3)n2)c1	8.2µM	.	.	.	.	.
COc1ccc(N2CC(C(=O)N/N=C/c3ccc([N+](=O)[O-])cc3)CC2=O)cc1 (stereo unspecified)	.	.	.	.	.	.
Clc1ccc(-n2ncc3c(N4CCCCCC4)ncnc32)cc1	.	.	.	.	.	.
CS(=O)(=O)N(CC(=O)N1CCCCCC1)c1ccccc1	.	.	.	.	.	.
O=C(CN1CCOCC1)N1CCc2ccccc2C(c2ccccc2)C1 (stereo unspecified)	.	.	.	.	.	.
COc1ccc(OC)c2c(/C=C/c3c[nH]c4ccccc34)ccnc12	?	/	/	/	/	4.1µM
O=C(CN1C(=O)C2CC=CCC2C1=O)N1CCN(c2ccc([N+](=O)[O-])cc2)CC1 (stereo unspecified)	?	.	.	.	.	.
CCn1cc(C2=NOC(C(=O)Nc3ccccc3C(=O)OC)C2)c(C)n1 (stereo unspecified)	10µM	.	.	.	.	.
CCC1(C)CC2(CCCN(CCC(=O)c3ccccc3)C2)CCO1 (stereo unspecified)	.	21µM	.	.	.	.
Cc1cccc(C)c1OCc1cc(C(=O)N(C)Cc2cc(C3CC3)n[nH]2)no1	.	.	.	.	.	.
CC1(C)SC(=S)N(/N=C/c2cccnc2)C1N(O)C(=O)NC1CCCCC1 (stereo unspecified)	.	.	.	.	.	.
Cc1ccc2c(c1)C(=O)N1[C@H]3c4cc(Br)ccc4OC[C@@H]3[C@H](c3ccccc3)[C@]1(C)C(=O)N2	?	13µM	.	?	?	.
COc1ccc(N2CCN(c3oc(-c4ccco4)nc3C#N)CC2)cc1	14.6µM	.	.	.	.	?
C=CCOc1c(/C=N\NC(N)=O)cccc1OC	.	.	?	.	.	.
Cn1ccnc1C(OC(=O)c1ccccc1)C(F)(F)F (stereo unspecified)	.	.	.	.	.	.
Cc1ccc(N2C(=O)N(CC(=O)Nc3ccccc3C)C(=O)C2C)cc1 (stereo unspecified)	/	.	.	.	.	/
COC(=O)c1cccc(S(=O)(=O)N2CCC(n3nnc4cc(F)ccc43)CC2)c1	16µM	.	.	.	.	.
CCCn1nnc(NC(=O)c2ccccc2Br)n1	.	18µM	5.2µM	.	.	.
Cc1ccc(Cn2c(=N)n(CC(=O)c3ccc([N+](=O)[O-])cc3)c3ccccc32)cc1	15µM	9.2µM	?	.	.	18µM

Screens: PubChem, National Center for Advancing Translational Sciences (NCATS)
